The panel holds about 83,000 compounds, 20% with a hit somewhere; the sample as a whole holds those more often.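 Note: values are percent growth. 100 is the growth of untreated cells, values between 100 and 0 indicate rising inhibition; between -100 and 0 indicates cell death.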 Values without a mark were called inactive. Calls of active or inactive are those of the source. How the source made its calls: active means growth percent below 10; inactive means the rest.

In this assay the test system is KM12 colon. The assay is described as follows: NCI-60 one-dose screen, 48 h (100 = growth as untreated, 0 = no growth, -100 = all killed). The following applies: 10 µM unless noted.
For the compound `O=C(/C=C/c1cccc(F)c1)c1cccc(OCCCOc2cccc(C(=O)/C=C/c3cccc(F)c3)c2)c1`, the growth was 32.6%.

For `NC(=O)n1c(=O)n(-c2cccc(C(F)(F)F)c2)c(=O)c2cc(-c3ccc(F)cc3F)ccc21`, the growth is 5.24% (active). To `CCCCCc1ccc(S(=O)(=O)Nc2cc(-c3csc(N)n3)ccc2OC)cc1` belongs 99.6%; to `COC(=O)c1cccc(NC2=CC(=O)C(C)=C(C)C2=O)c1`, 97.1%; to `O=C(/C=C/c1cccc(C(F)(F)F)c1)Nc1cccc(C(F)(F)F)c1`, 24.4%.

These data come from PubChem BioAssay (NCI).
